# Source: PubChem BioAssay
# A selection: hits, their analogues and other compounds. The true share with any hit is near 2.3%.
# HTT aggregate: reduces HttQ103-GFP aggregates in PC12 cells | PC12 HttQ103-GFP aggregates, Acumen cytometry, 40 h | Potency, µM (titrated, usually from 46.1 µM), hits mostly inhibitors | 220,000 tested, 1.1% active | AID 1688; note: nearly all actives have a fitted effect of over 60% in size
#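 Using laser scanning cytometry, GFP-positive aggregates were counted after lysis of PC12 cells induced with 100 nM tebufenozide to express HTT exon 1 Q103–GFP. Compounds were tested in titration.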
# JMJD2E inh: inhibitors of human JMJD2E histone demethylase | 230,000 tested, 1.6% active | B2RXH2 | Potency, µM (highest dose often 57.1 µM), actives largely listed as inhibitors | AID 2147 | JMJD2E catalytic domain, FDH-coupled NADH fluorescence (FDH is formaldehyde dehydrogenase); note: nearly all actives have a fitted effect of over 50% in size
# RGS12 GoLoco inh: RGS12 GoLoco-Gai1 interaction inhibition; 230,000 tested, 0.44% active; Potency, µM (doses to about 61.6 µM), actives largely listed as inhibitors; P63096; Gai1:RGS12 GoLoco peptide FP, rhodamine, 10 min; active = well fitted inhibition curve with a large enough effect, not every such curve was filed as active; inactive = no such curve, though single readings can be large or run the other way; note: nearly all actives have a fitted effect of over 30% in size
# HTT ATP protect: Huntington cell model cytoprotection by ATP luminescence. 230,000 tested, 0.14% active. PC12 HTT-Q103 induced, cytoprotection, ATP luminescence, 40 h. AID 1471. Potency, µM (doses to about 56.4 µM), hits mostly activators; note: nearly all actives have a fitted effect of over 45% in size
#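 Readout: ATPlite luminescence (ATP level). Model: stable PC12, inducible Htt exon1 Q103-GFP. Inducer: tebufenozide, 100 nM final. Compounds: dose series. No G418 in medium.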
# VDR inhibitor: inhibitors of human vitamin D receptor. P11473. 400,000 tested, 0.93% active. VDR-SRC2-3 peptide fluorescence polarization, 2 h. AID 504847. Potency, µM, hits mostly inhibitors
# Target sequence (P11473 whole entry, looked up): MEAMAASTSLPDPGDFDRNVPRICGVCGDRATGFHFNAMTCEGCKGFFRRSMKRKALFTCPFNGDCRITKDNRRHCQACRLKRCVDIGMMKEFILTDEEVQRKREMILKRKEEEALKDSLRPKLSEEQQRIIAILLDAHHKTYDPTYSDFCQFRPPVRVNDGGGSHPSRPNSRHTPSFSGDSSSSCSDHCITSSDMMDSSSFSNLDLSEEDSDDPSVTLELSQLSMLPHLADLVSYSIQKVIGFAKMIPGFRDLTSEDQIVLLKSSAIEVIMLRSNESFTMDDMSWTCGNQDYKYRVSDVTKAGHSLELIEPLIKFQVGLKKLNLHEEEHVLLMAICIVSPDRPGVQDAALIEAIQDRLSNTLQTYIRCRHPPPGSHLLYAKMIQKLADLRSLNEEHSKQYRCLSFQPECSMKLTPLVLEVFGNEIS
#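 FP read-out; VDR + SRC2-3 coactivator peptide; 23 nl compound by pintool; 2 h RT incubation; reagents held at 4 deg C, protected from light.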
# Coupling enz: counter-screen for Giardia aldolase inhibitors: coupling enzyme system; coupling enzyme system counterscreen, AmpLite Red fluorescence; 290,000 tested, 0.67% active; activity change, negative = inhibition, % at 58.2 µM, hits read low; AID 2472; in the data active = activity change below about -30%
#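 Compounds tested against the coupling enzymes alone at 57.5 uM final; readout was AmpLite Red fluorescence (525/598 nm) after 20 min at RT.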
# Numbers stand for hits; 0 = inactive; ? = inconclusive; - = no result shown; ! = not active in a repeat; [ ] = another dose, or the depositor's remark. Unless noted, calls come from the whole dose curve; as a rule, active = well fitted curve in the direction sought with a large enough effect; inconclusive = small, poorly fitted or top-dose-only effect, or another doubt; inactive = no such curve, though single readings can be large; an effect the other way counts as inactive or inconclusive.
SMILES,HTT aggregate,JMJD2E inh,RGS12 GoLoco inh,HTT ATP protect,VDR inhibitor,Coupling enz
Cc1ccc(C(=O)c2cc([N+](=O)[O-])ccc2N2CCCCC2)cc1,0,0,0,0[10 µM],0,0
Cc1[nH]c2ccccc2c1N=Nc1ccc(F)cc1,0,0,0,0,0,0
Clc1cccc(Nc2ncnc3ccc(Br)cc23)c1,11µM,?,0,0,0,0
CCOC(=O)c1ccc2c(c1)N(C)C(=O)c1ccccc1S2,-,-,-,-,0,0
CCCC(=O)N(C1CC(C)C(C#N)(C#N)C1(C#N)C#N)N(C)C (stereo unspecified),?,0,11µM,?,8.9µM,0
COc1ccc(Cl)cc1NC(=O)c1cc(S(=O)(=O)N(C)Cc2ccccc2)ccc1F,-,-,-,-,0,-
CCN1C(=O)C2(C(C#N)=C(N)Oc3c2c(C)nn3-c2ccccc2)c2ccccc21 (stereo unspecified),0,0,0,0,0,-45
CC(C)c1c(C(=O)N/N=C/C=C/c2ccccc2)nnn1-c1nonc1N,-,-,-,-,0,-
O=C1[C@H]2[C@H]3[C@H](O)[C@H](O)C/C(=N/OC[C@@H](O)COCc4ccco4)[C@@H]3CC[C@@H]2C(=O)N1C[C@@H]1CCCO1,-,-,-,0[10 µM],-,0
Cc1ccc(CCC(=O)Nc2ccc([N+](=O)[O-])cc2)o1,-,-,-,-,0,0
c1nc(N2CCOCC2)c2cc(-c3ccoc3)ccc2n1,-,-,0,0,?,0
CCCc1cnc2c(c1SCc1cccc(F)c1)c(=O)n(C)c(=O)n2C,-,-,-,-,0,-
CC(C)c1nc(N2CCN(C(=O)c3ccccc3)CC2)c(C#N)c2c1COC(C)(C)C2,14.1µM,?,0,0,0,0
Cc1cc(NC(=O)Nc2ccc(N(C)C)cc2)c2cc(F)cc(F)c2n1,-,?,0,0,18µM!,0
COc1ccccc1/C=N/NC(=O)CCSc1ccccc1,0,0,0,0[10 µM],0,-33
COc1ccc2c([N+](=O)[O-])c(Cl)[nH]c2c1,0,16µM,0,0,0,-32
O=C1NCC2=C1C(c1ccccc1)Nc1ccccc1N2 (stereo unspecified),0,?,0,0,0,-41.3
CN(Cc1ccco1)c1cc(-c2ccc3c(c2)OCO3)ncn1,-,-,0,0,22µM,0
O=C1CCCC(O)=C1C(C#Cc1ccccc1)C1=C(O)CCCC1=O,0,?,0,0[10 µM],?,0
CCCCCCCCCCCCCCC(C(=O)O)C(O)(CC(=O)OC)C(=O)O (stereo unspecified),-,0,0,-,22µM,0
CC1(C)CC[C@]2(C(=O)n3ccnc3)CC[C@]3(C)[C@H](C(=O)C=C4[C@@]5(C)C=C(C#N)C(=O)C(C)(C)[C@@H]5CC[C@]43C)[C@@H]2C1,-,-,-,-,44.7µM,-
CC1=NN(c2ccccc2)C(=O)C1C=Nc1ccccc1O (stereo unspecified),0[9.22 µM],31.6µM,0,0[10 µM],0,0
CN(C)c1nc(N/N=C/c2ccccc2O)nc(Nc2ccc(F)cc2)n1,?,28µM,0,0,0,0
Cc1cccc(N=Cc2c(O)cc(C)oc2=O)c1,0,?,0,-,0,0
Cc1ccc(N=Nc2c(N)[nH]n3c(=O)cc(-c4ccccc4)nc23)cc1,?,0,0,0,0,0
SMILES,HTT aggregate,JMJD2E inh,RGS12 GoLoco inh,HTT ATP protect,VDR inhibitor,Coupling enz
COc1ccc(NC(=O)c2c(NCc3cccc(OC)c3)sc3c2CCC3)cc1,-,-,-,-,0,-
CN(Cc1ccco1)c1cc(-c2cccnc2)ncn1,-,-,0,0,?,0
Cc1ccc(C)c(NS(=O)(=O)c2cc(C(=O)Nc3ccccc3-c3ccccc3)ccc2C)c1,?,?,0,0,0,0
Cc1cc(O)c2ccccc2c1O,?,-,0,0,35µM,-
O=c1cnc2cnc(N3CCNCC3)nc2n1Cc1ccc(F)cc1,-,-,8.91µM,0,0,0
COc1ccc(Nc2nc(N3CCCCC3)c3ccccc3n2)cc1,18µM,0,0,0,0,0
Cc1ccc2c(c1C)NC(C(=O)O)C1CC=CC21 (stereo unspecified),0,20µM,0,0[10 µM],0,0
CCCCC[C@H](O)/C=C/[C@@H]1[C@@H](C/C=C\CCCC(=O)OC)[C@@H](O)C[C@H]1O,0,3.98µM,0,-,0,0
COc1cc(CN2CCN(c3cccc(C)c3C)CC2)cc([N+](=O)[O-])c1O,0,?,0,0[10 µM],0,0
c1ccc(Cc2cc[n+](Cc3ccccn3)cc2)cc1,0[9.22 µM],0,0,0[10 µM],0,0
